Rows were chosen to be rich in hits. Some 11% of all compounds tested hit in one or more screens of this group.
G9a block = qHTS Assay for Inhibitors of Histone Lysine Methyltransferase G9a; Histone-lysine N-methyltransferase EHMT2 (Homo sapiens), Q96KQ7; G9a H3K9 monomethylation, AlphaScreen, 2 h; Potency, µM (top dose mostly 102 µM), usual class: inhibitors; 8.8% of 350,000 active; note: nearly all actives have a fitted effect of over 75% in size
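Compounds were preincubated with 20 nM G9a for 15 min, after which biotinylated H3K9 peptide (500 nM) and SAM (20 uM) started a 2 h room-temperature reaction. Monomethylated product was quantified by antibody-based AlphaScreen chemiluminescence.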
L3MBTL1 block = qHTS Assay for the Inhibitors of L3MBTL1; AlphaScreen L3MBTL1–H3K9me1 peptide binding; Potency, µM (series often up to 57.1 µM), most hits filed as inhibitors; 0.66% of 230,000 active; AID 485360, 2010; note: nearly all actives have a fitted effect of over 60% in size
Target sequence (Q9Y468 whole entry, looked up): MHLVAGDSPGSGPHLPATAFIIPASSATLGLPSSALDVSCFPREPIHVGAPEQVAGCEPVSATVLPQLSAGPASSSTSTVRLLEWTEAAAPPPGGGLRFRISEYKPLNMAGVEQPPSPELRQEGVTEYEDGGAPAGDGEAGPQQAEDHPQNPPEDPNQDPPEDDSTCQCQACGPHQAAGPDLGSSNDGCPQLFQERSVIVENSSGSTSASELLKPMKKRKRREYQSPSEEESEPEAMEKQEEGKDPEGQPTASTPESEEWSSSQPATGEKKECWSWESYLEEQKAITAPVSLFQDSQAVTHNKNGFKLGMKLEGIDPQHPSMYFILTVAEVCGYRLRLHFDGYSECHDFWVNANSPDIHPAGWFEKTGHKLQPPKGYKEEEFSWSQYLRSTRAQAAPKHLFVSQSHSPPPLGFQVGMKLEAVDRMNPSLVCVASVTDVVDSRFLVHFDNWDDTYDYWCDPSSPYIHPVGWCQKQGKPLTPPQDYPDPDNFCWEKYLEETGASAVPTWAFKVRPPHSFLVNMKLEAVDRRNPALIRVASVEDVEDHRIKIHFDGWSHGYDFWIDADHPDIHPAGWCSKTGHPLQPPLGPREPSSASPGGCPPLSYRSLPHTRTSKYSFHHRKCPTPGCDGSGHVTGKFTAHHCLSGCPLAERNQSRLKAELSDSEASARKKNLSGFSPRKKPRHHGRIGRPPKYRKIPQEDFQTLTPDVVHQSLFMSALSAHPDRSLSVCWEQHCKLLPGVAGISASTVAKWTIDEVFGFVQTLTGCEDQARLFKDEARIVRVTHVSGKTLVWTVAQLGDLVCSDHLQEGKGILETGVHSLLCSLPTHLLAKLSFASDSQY
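Read-out is AlphaScreen signal from streptavidin donor and nickel chelate acceptor beads (10 ug/mL final each) bridging L3MBTL1 (50 nM) and biotinylated K9-monomethylated H3(1-15) peptide (75 nM), after 30 min compound exposure at room temperature.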
HP1b binding inh = HTS for Inhibitors of HP1-beta Chromodomain Interactions with Methylated Histone Tails; Chromobox protein homolog 1 (Homo sapiens), P83916; AlphaScreen HP1-beta / biotin-H3K9me3 peptide binding; Potency, µM (doses to about 114 µM), actives largely listed as inhibitors; 0.56% of 390,000 active; AID 540317, 2011; note: nearly all actives have a fitted effect of over 70% in size
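HP1-beta protein (50 nM final) preincubated 30 min at room temperature with biotinylated H3(1-18)K9me3 peptide (50 nM) in PBS pH 7.4, 0.01% Tween-20, then compound added for 30 min. AlphaScreen streptavidin donor/nickel chelate acceptor beads (10 ug/mL final), 30 min dark, luminescence read.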
JMJD2A Tudor inh = qHTS Assay for Inhibitors of JMJD2A-Tudor Domain. Lysine-specific demethylase 4A (Homo sapiens), O75164. AlphaScreen JMJD2A-Tudor / H3K4me3 peptide binding. Potency, µM (doses to about 114 µM), hits mostly inhibitors. 4.4% of 390,000 active; note: nearly all actives have a fitted effect of over 50% in size
BAZ2B block = qHTS Assay for Inhibitors of BAZ2B; Bromodomain adjacent to zinc finger domain protein 2B (Homo sapiens), Q9UIF8; AlphaScreen BAZ2B-H3K14Ac peptide displacement; Potency, µM (series often up to 114 µM), hits mostly inhibitors; 4.4% of 360,000 active; AID 504333, 2011; note: nearly all actives have a fitted effect of over 60% in size
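AlphaScreen displacement: compounds (up to 110uM) incubated 30 min at room temperature with a preformed 50 nM BAZ2B/50 nM biotinylated H3K14Ac peptide complex in PBS pH 7.4 with Tween-20. Donor and acceptor beads at 10 ug/mL final added, 20 min light-protected before reading.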
Each line names hits and unclear results; the compound was inactive in the other large screens. Calls come from the whole dose curve; as a rule, active = well fitted inhibition curve with a large enough effect; inconclusive = small, poorly fitted or top-dose-only effect; inactive = no such curve, though single readings can be large or run the other way.

Cc1cccc(NC(=O)CSc2nnc(-c3ccncc3)n2C)c1	none
Fc1cccc(Cl)c1CNCCSc1nnnn1-c1ccccc1	none (no result: L3MBTL1 block)
O=C(NCc1ccco1)c1ccc(Oc2ccccc2)cc1	G9a block inconclusive (no result: L3MBTL1 block)
CN1CCN(c2nc3ccccc3nc2C(C#N)C(=O)OC2CCCCC2)CC1 (centres undefined)	G9a block inconclusive, BAZ2B block 56µM
COc1ccc(C2=C(C#N)C(=O)OC2)cc1	G9a block 31.6µM, BAZ2B block inconclusive
Cc1ccc(N/C(=C\C(=O)c2ccccc2)C(=O)O)cc1	G9a block inconclusive, JMJD2A Tudor inh inconclusive, BAZ2B block 56µM
O=C(C1=C(O)C(=O)N(CCN2CCOCC2)C1c1cccc(O)c1)c1cc2ccccc2o1 (centres undefined)	G9a block 50µM, JMJD2A Tudor inh inconclusive, BAZ2B block inconclusive (no result: L3MBTL1 block)
COc1cc(OC)c(CN2CCN(c3ccc(F)cc3)CC2)cc1Br	G9a block 35µM, JMJD2A Tudor inh 2.5µM, BAZ2B block 50µM
COc1ccc(/C=C/C(=O)Nc2ccc3nc4c(c(Nc5ccccc5OC)c3c2)CCCC4)cc1	G9a block 7.9µM, JMJD2A Tudor inh inconclusive (no result: L3MBTL1 block)
CN(Cc1ncc[nH]1)Cc1cn(-c2ccccc2)nc1-c1ccc2c(c1)OCO2	G9a block inconclusive, BAZ2B block inconclusive
Fc1cccc(/C=N/n2c(C3CCCCC3)n[nH]c2=S)c1	G9a block inconclusive (no result: L3MBTL1 block)
Cc1ccc(S(=O)(=O)Nc2ccc3nc(-c4cccn4C)[nH]c3c2)cc1	L3MBTL1 block inconclusive, HP1b binding inh 45µM, JMJD2A Tudor inh 16µM, BAZ2B block 40µM
O=C(CSc1cn[nH]n1)Nc1ccccc1C(=O)O	G9a block 7.9µM, JMJD2A Tudor inh 79µM (no result: L3MBTL1 block)
CCOC(=O)N1CCCN(/[N+]([O-])=N/Oc2ccc([N+](=O)[O-])cc2[N+](=O)[O-])CC1	none (no result: G9a block, L3MBTL1 block, BAZ2B block)
COc1ccc(N2CCN(CCCNC(=O)CC3Oc4ccc(C)cc4NC3=O)CC2)cc1 (centres undefined)	G9a block 35µM, JMJD2A Tudor inh inconclusive, BAZ2B block inconclusive
Cc1ccc(NC(=O)CCNCc2ccco2)cc1S(=O)(=O)N(C)C	G9a block 8.9µM, HP1b binding inh inconclusive, JMJD2A Tudor inh 1.8µM, BAZ2B block 50µM
CCCCc1nnc2c(N(C)S(=O)(=O)c3ccccc3)nc3ccccc3n12	G9a block 71µM
O=C(c1ccco1)N1CCN(C2CC(=O)N(c3ccc(F)c(Cl)c3)C2=O)CC1 (centres undefined)	G9a block 28.2µM (no result: L3MBTL1 block)
Cc1ccc(/C(O)=C2\C(=O)C(=O)N(C)C2c2ccc([N+](=O)[O-])cc2)cc1 (centres undefined)	none
CC(=O)Nc1ccc(C(=O)N/N=C/c2cccnc2)cc1	none
COc1cccc(NC(=O)CN(C)C(=O)c2cc3c(s2)CCC3)c1	L3MBTL1 block 8.9µM, JMJD2A Tudor inh inconclusive, BAZ2B block 56µM
CCOc1ccc(OCC(=O)Nc2ccc(S(=O)(=O)Nc3cc(C)nc(C)n3)cc2)cc1	G9a block 14µM
O=C(Cn1ncc2c(Cl)cccc21)NCc1cccc(Br)c1	none (no result: L3MBTL1 block)
Nc1nnn(CC(=O)N/N=C/c2ccc(Cl)cc2Cl)n1	none
CCc1ccc(CNC(=O)CC2C(=O)NCCN2Cc2ccccc2F)nc1 (centres undefined)	G9a block 79µM (no result: L3MBTL1 block)
CCN(CC)CCCNC1=C(Cl)C(=O)c2ccccc2C1=O	G9a block inconclusive
CCN1C(=O)/C(=C2/C=CC=CN2C)OC1=S	G9a block 45µM
O=C1COc2ccc(-c3csc(NCCc4ccccc4)n3)cc2N1	G9a block 40µM, JMJD2A Tudor inh inconclusive, BAZ2B block 50µM
COc1cccc(C(=O)NCCS(=O)(=O)NCc2cccs2)c1	G9a block 35µM
COCCn1nnnc1C(c1ccc(Cl)cc1)N1CCN(C(=O)c2ccco2)CC1 (centres undefined)	G9a block 56µM, JMJD2A Tudor inh 45µM (no result: L3MBTL1 block)
Cc1c(Cl)cnc(NC(=O)COC(=O)c2ccc([N+](=O)[O-])s2)c1Cl	G9a block 25.1µM, L3MBTL1 block inconclusive, JMJD2A Tudor inh 50.1µM, BAZ2B block 44.7µM
CC1(C)C2CCC(C2)C1(C)NC(=O)CNCC1CCCCC1 (centres undefined)	G9a block 5.6µM, HP1b binding inh inconclusive, JMJD2A Tudor inh inconclusive (no result: BAZ2B block)
COc1ccc(CNC(=O)CN2C(=O)NC(c3ccccc3)(c3ccccc3)C2=O)cc1OC	none (no result: G9a block, L3MBTL1 block, BAZ2B block)
O=C1CC(SCc2nc3ccccc3[nH]2)C(=O)N1c1ccc(F)c(Cl)c1 (centres undefined)	G9a block 40µM, BAZ2B block inconclusive (no result: L3MBTL1 block)
Cc1cc(S(=O)(=O)N2CCC(N3CCCCC3)CC2)ccc1-n1cnnn1	G9a block 50.1µM, BAZ2B block inconclusive
Cc1cc(N2CCN(C)CC2)nc2ccc(NC(=O)c3ccc(Br)o3)cc12	none
C=Cc1ccc(Cn2c(=O)n(-c3ccc(C)cc3)c(=O)c3c2c2cc(OC)ccc2n3C)cc1	G9a block inconclusive (no result: L3MBTL1 block)
CCOc1cc(N2CCOCC2)c(OCC)cc1NC(=O)c1ccc(S(=O)(=O)N2CC(C)OC(C)C2)cc1 (centres undefined)	JMJD2A Tudor inh inconclusive (no result: G9a block, L3MBTL1 block, BAZ2B block)
CCCCc1ccc(/C=C2/C(=O)ON=C2c2ccccc2)s1	none
O=c1cc(-c2ccccc2Cl)oc2cc(O)cc(O)c12	G9a block 45µM
COc1ccc(NC(=O)c2ccco2)cc1NC(=O)C(C)(C)Oc1ccc(Cl)cc1	G9a block inconclusive, BAZ2B block inconclusive (no result: L3MBTL1 block)
COc1ccc(S(=O)(=O)N2CCOCC2)cc1NC(=O)CSc1nc(C)c(C)c(C)n1	none (no result: G9a block, BAZ2B block)
O=C(CSc1ccc([N+](=O)[O-])cc1)NNC(=O)c1ccccc1F	G9a block 50µM (no result: L3MBTL1 block)
COc1ccc(-c2nc3cnc(N4CCN(C)CC4)nc3n(-c3ccc(OC)cc3)c2=O)cc1	none (no result: L3MBTL1 block, HP1b binding inh, JMJD2A Tudor inh, BAZ2B block)
CN(C(=O)c1ccc(N2CCOCC2)c([N+](=O)[O-])c1)C1CCCCC1	none
Cc1[nH]n(-c2ccccc2)c(=O)c1/C=N/N1CCOCC1	G9a block inconclusive
CCN(CC)c1ccc2cc(-c3nc4ccccc4[nH]3)c(=O)oc2c1	none
Cc1cc(C)c(C)c(C(=O)CSc2nnc(-c3ccc4[nH]c(C)c(C)c4c3)o2)c1C	G9a block 25µM
O=C(/C=C\NCC(=O)c1ccccc1)c1ccc(F)cc1	G9a block 11.2µM
CC(C)CC(=O)NC1(C(F)(F)F)C(=O)Nc2c1c(=O)[nH]c(=O)n2-c1ccccc1 (centres undefined)	none (no result: L3MBTL1 block)
COc1ccccc1NCC(=O)c1ccc(Cl)cc1	G9a block 50µM, HP1b binding inh inconclusive, JMJD2A Tudor inh inconclusive, BAZ2B block inconclusive (no result: L3MBTL1 block)
CN(C)c1ccc(N=Nc2cccc(F)c2)cc1	G9a block 10µM, HP1b binding inh 6.3µM, JMJD2A Tudor inh 8.9µM, BAZ2B block 4.5µM (no result: L3MBTL1 block)

Screens as filed in PubChem.
